Measured values reported in paper PMC4336329 (PLoS ONE, 2015).
Screen size: about 310,000 compounds; about 14,000 (4.5%) showed an effect of 50% or more. The effect is printed as a negative number. Shown is part of a subset that was picked to be rich in strong results.

Biological target: human ether-à-go-go-related gene (hERG) potassium channel (human, UniProt Q12809)
Assay: primary screen, population patch clamp on CHO cells stably expressing hERG; higher = less effect of the substance
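Further: peak tail current of the secondary pulse compared with the same well before compound.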

Sequence of human ether-à-go-go-related gene (hERG) potassium channel (Q12809 whole entry, looked up): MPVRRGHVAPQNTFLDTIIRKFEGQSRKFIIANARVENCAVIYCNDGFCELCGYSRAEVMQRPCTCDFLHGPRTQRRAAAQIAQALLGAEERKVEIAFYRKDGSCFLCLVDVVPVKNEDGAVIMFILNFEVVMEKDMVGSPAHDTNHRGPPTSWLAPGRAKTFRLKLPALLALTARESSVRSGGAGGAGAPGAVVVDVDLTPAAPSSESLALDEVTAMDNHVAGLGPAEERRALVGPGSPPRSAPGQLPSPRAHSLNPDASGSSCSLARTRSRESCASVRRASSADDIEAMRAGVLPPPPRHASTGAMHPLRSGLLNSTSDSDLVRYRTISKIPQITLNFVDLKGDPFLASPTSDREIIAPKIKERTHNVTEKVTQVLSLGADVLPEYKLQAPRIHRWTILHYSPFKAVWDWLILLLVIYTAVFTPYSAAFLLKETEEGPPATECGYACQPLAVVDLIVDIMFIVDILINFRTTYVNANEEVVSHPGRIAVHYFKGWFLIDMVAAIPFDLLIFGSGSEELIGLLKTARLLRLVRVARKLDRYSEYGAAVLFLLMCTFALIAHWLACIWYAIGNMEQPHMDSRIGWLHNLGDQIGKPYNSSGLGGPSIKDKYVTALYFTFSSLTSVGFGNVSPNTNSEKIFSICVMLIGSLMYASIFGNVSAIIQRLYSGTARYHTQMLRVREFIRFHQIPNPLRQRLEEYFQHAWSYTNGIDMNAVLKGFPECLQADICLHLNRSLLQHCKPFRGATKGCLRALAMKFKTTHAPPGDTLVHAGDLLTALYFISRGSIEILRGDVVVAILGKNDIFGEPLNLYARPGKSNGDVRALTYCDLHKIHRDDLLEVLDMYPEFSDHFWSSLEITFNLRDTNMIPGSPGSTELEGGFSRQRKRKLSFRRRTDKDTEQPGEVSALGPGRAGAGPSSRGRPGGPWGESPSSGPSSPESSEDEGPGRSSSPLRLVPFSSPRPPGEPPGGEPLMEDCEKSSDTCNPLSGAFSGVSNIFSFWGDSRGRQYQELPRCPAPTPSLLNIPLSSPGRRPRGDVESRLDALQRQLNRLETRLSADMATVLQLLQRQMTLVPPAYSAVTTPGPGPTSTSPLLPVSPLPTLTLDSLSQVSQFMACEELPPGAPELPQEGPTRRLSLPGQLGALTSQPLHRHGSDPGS

Compound	hERG current change (%, negative = inhibition) at 10uM [%]
Cc1noc(C)c1C(=O)OC(C)C(=O)N1CCc2ccccc21 (stereo not drawn)	4.27
Cc1cc2cc(CNC(=S)NC3CCCCC3)ccc2n1C	13.8
CC1CN(C(=O)/C(C#N)=C2\N=C(NC(=O)c3ccc(F)cc3)c3ccccc32)CC(C)O1 (stereo not drawn)	14.1
CN(NC(=O)c1ccco1)c1nc2ccccc2nc1C(F)(F)F	0.871
O=C(Nc1cc(Cl)ccc1-n1cncn1)c1cccc(S(=O)(=O)N2CCOCC2)c1	-61.9
Cc1ccc(-c2cc(C(F)(F)F)n3ncc(C(=O)N4CCCCC4c4cccnc4)c3n2)cc1 (stereo not drawn)	4.63
CCOC(=O)c1oc2ccccc2c1NC(=O)c1ccccc1OC	16.6
COc1ccccc1C(=O)N1CCN(Cc2nc(CC3CC3)no2)CC1	9.93
CC(=O)Nc1ccc(NC(=S)NC(=O)/C=C/c2ccc(Cl)cc2)cc1	17.7
CCc1ccc(CN(C)C(=O)c2cc(S(=O)(=O)N3CCOCC3)ccc2N2CCCC2)cc1	-50.1
CN(C)c1nc(SCC#N)nc(N(C)C)n1	-3.57
Cc1ccc(C(=O)C2(C)C3c4cc(Br)ccc4OC(=O)C32C(=O)c2ccco2)cc1 (stereo not drawn)	15.8
CN(C)S(=O)(=O)c1ccc2c(c1)c(=O)c(C(=O)NCCCN1CCCCCC1)cn2C	-4.72
Cc1cccn2c(=O)c(C(=O)NC3CCCCC3)c(O)nc12	31.3
Cc1ccc(Cn2c(=N)n(CC(O)c3ccco3)c3ccccc32)cc1.Cl (stereo not drawn)	-64.5
C/C(=C\c1ccccc1)C(=O)NCCCn1ccnc1	-10.1
COc1ccc(S(=O)(=O)N2Cc3ccccc3CC2C(=O)N2CCOCC2)cc1 (stereo not drawn)	-59.2
Cc1cc(C)cc(-n2ncc3c2CCCC3NC(=O)CCN2Cc3ccccc3C2=O)c1 (stereo not drawn)	-54.3
Cc1ccc(C(=O)ON=C2CCN(c3ccc([N+](=O)[O-])cc3)CC2)cc1	-60.9
C=CCNC(=O)CN1CCC(n2c(C)nc3cc(C(F)(F)F)ccc32)CC1	-62.1
CCCCOc1ccc(C(=O)NCC(=O)NC2CCN(Cc3ccccc3)CC2)cc1	-25.6

Compound	hERG current change (%, negative = inhibition) at 10uM [%]
Cc1ccc(C(c2nnnn2CS(=O)(=O)c2ccc(C)cc2)N2CCC(C(N)=O)CC2)cc1 (stereo not drawn)	-55.1
CCCCc1nc(Cl)c(C#N)c2c1CCCC2	-14.7
C/C(=C\C(=S)Nc1ccccc1)Nc1ccccc1	22.4
NS(=O)(=O)c1ccc(N/N=C/c2ccc[nH]2)c([N+](=O)[O-])c1	0.228
O=S(=O)(NCCCCCNS(=O)(=O)c1ccccc1)c1ccccc1	-2.98
CCc1nc(N2CCN(C(=S)NCCCOC)CC2)c2c3c(sc2n1)CCCC3	-9.32
CCCCCn1c(=O)c(C(=O)OCC)c(Cl)c2ccccc21	-73.8
CCN(CC)S(=O)(=O)c1cc(NC(=O)CCNC(=O)c2ccccc2Cl)ccc1C	-11.5
CCN(Cc1ccccc1)C(=O)c1ccc(N(C)S(=O)(=O)c2ccc(C)cc2)cc1	-38.7
Nc1cccnc1S(=O)(=O)c1ccccc1	13.8
COc1ccccc1CNC(=O)CSc1nc2ccccc2c(=O)n1CCCN1CCOCC1	-56
CCN(CC)CCCNC(=O)c1cc(-c2ccccc2)c(N2CCCCC2)s1	-51.7
CC(NC(=O)c1cccc(Br)c1)c1ccccc1 (stereo not drawn)	-2.43
Cc1ccc(O)c(Nc2ncnc3ccccc23)c1.Cl	11.8
Cc1ccc(C)c(C(=O)CCC(=O)Nc2cccnc2)c1	7.26
Cc1ccc(NCC(=O)N/N=C\c2cccc(O)c2)cc1	1.98
O=C(CSc1nnc2ncccn12)Nc1cccc2ccccc12	5.09
CCN1CCN(C(=S)c2ccc([N+](=O)[O-])cc2)CC1	-36.9
CCCCN1C(=O)c2ccc(C(=O)Nc3c(N)n(CCCC)c(=O)n(C)c3=O)cc2C1=O	-51.9
Cc1cc(N/N=C/c2ccccc2)nc(NCc2ccccc2)n1	-2.93
CC(=O)c1ccc(OCC(=O)N2CCCC(N3CCN(c4ccccc4C)CC3)C2)cc1 (stereo not drawn)	-75.2

Compound	hERG current change (%, negative = inhibition) at 10uM [%]
CCOC(=O)C1=C(C)NC(=O)NC1c1ccc(OC(=O)c2ccco2)cc1 (stereo not drawn)	-2.08
CC1Cc2ccccc2N1C(=O)c1cc2sccc2n1Cc1ccccc1 (stereo not drawn)	7.64
COC(=O)[C@@H]1CCCN1Cc1c(C(=O)N2CCOCC2)nc2c(C)cccn12	24.1
CCN1CCN(CC(O)COC(c2ccccc2)c2ccccc2C)CC1.O=C(O)C(=O)O (stereo not drawn)	-10.6
COc1ccc(CN(C2CCCC2)S(=O)(=O)c2ccc(-n3cnnn3)cc2)cc1	-43.8
O=C(Nc1ccc(N2CCOCC2)c(Cl)c1)c1ccc(Br)o1	-31.9
O=C(Nc1ccc(C(F)(F)F)cc1)N1CCN(c2ccnc3cc(Cl)ccc23)CC1	-62.2
OC(CCc1ccncc1)COc1ccccc1 (stereo not drawn)	3.52
CNC(=O)COC(=O)CCC(=O)c1ccc(Cl)cc1	7.45
COCC(C)N1CCC(n2nccc2NC(=O)CCCc2ccccc2)CC1 (stereo not drawn)	-15.2
CC(C)c1ccc(NC(=O)C2CCC(CNC(=O)[C@@H]3Cc4ccccc4CN3)CC2)cc1 (stereo partly drawn)	9.65
COC(=O)c1cc(C(=O)OC)cc(-n2c(C)cc(C(=O)CC#N)c2C)c1	-31.2
COc1ccc(N(C)C(=O)c2cn(CC(C)C)c(=O)c3cc(OC)c(OC)cc23)cc1	8.8
CCc1cccc(NC(=O)CCS(=O)(=O)c2cc3c(cc2C)NC(=O)CO3)c1	-14.1
COC(=O)c1sccc1NC(=O)CC1C(=O)NCCN1C(=O)c1ccc(N(C)C)cc1 (stereo not drawn)	7.57
O=S(=O)(Nc1cccnc1Cl)c1ccc2c(c1)OCCO2	15.4
CN(C)c1ccc(C(c2ccc(N(C)C)cc2)c2ccc([N+](=O)[O-])cc2)cc1	3.74
O=c1c(Cc2ccc(Cl)cc2Cl)c(O)ccn1CC(F)(F)F	12.7
Cc1cccc(COc2ccc(/C=C3/C(=O)N(C)C(=S)N3C)cc2)c1	15.7
CC(C)C(c1nnnn1Cc1ccc2c(c1)OCO2)N1CCN(c2ccccc2)CC1 (stereo not drawn)	23.1
CN(CC(=O)N1CCCCCC1)S(=O)(=O)c1ccc(Br)s1	-9.92

Compound	hERG current change (%, negative = inhibition) at 10uM [%]
Cc1ccc(NC(=S)NCCN(C2CCCCC2)C2CCCC2)cc1C	-68.1
CCc1ccc(NC(=O)C/C(C)=N/NC(=O)COc2ccc(C)cc2Br)cc1	-30.5
O=C1CCC(CCC(=O)N2CCCC(C(=O)c3ccc4c5c(cccc35)CC4)C2)=NN1 (stereo not drawn)	-54.4
COCCCNC(=O)CCn1c(=O)c2ccccc2n(CC(=O)Nc2ccccc2C)c1=O	9.98
NCc1nc(-c2ccc(Cl)cc2)no1	11.2
O=C(CNS(=O)(=O)c1ccc(F)cc1)N1CCN(c2ccccc2)CC1	-11.7
COc1ccc(/C=N/NC(=O)C2CC2)c(OC)c1OC	12.9
Cc1ccc(S(=O)(=O)N(C)c2ccc(C(=O)O)cc2)cc1	-17.1
Cc1cc(NC(=O)c2ccc(Cl)cc2)n(-c2ccccc2)n1	-1.41
CSc1ccc(CN2CCC(n3nccc3NC(=O)CCCc3ccccc3)CC2)cc1	-82.5
CCOc1ccc(-c2csc(NC(=O)C3CCCO3)n2)cc1 (stereo not drawn)	4.35
COc1cccc(CNC(=O)Cc2ccc(Br)cc2)c1	5.59
Fc1ccc(-c2csc(-c3ccc(C4SCCS4)cc3)n2)cc1F	4.89
Cn1c(=O)cc2c3c(c(N4CCCCC4)ccc31)C(=O)c1ccccc1-2	-63.2
COc1ccc(CN2CCOCCOCCOCCOCCOCC2)cc1	-20.7
Cc1cc(F)ccc1S(=O)(=O)N1CCCOC1CNC(=O)C(=O)NCc1ccc2c(c1)OCO2 (stereo not drawn)	-26.9
COC(=O)/C(=C\Nc1ccccc1N)c1ncc(C(F)(F)F)cc1Cl	3.74
Cc1ccc([N+](=O)[O-])cc1NC(=O)/C=C/C(=O)O	-2.79
Cc1ccc(N(C(=O)C2CCCO2)C2C=CS(=O)(=O)C2)cc1Cl (stereo not drawn)	-4.44
Cc1ccc(CNC(=O)CSc2nc(N3CCCCC3)nc(N3CCCCC3)n2)cc1	7.64
O=C(NCC(O)c1ccccc1)c1ccc(Cl)c(S(=O)(=O)N2CCCCC2)c1 (stereo not drawn)	8.95
